The results in this text go back to PubChem BioAssay AID1779 (Sanford-Burnham Center for Chemical Genomics, 2009).

Among all 290,000 compounds or so, about 160 (0.055%) were called active. No stated cut-off is given here; in the data, active means inhibition above about 50%; inactive means the rest. What follows is part of a selection rich in actives, with near analogues and random picks from the rest.

Sequence of Tyrosine-protein phosphatase non-receptor type 22 (Homo sapiens) (Q9Y2R2 whole entry, looked up): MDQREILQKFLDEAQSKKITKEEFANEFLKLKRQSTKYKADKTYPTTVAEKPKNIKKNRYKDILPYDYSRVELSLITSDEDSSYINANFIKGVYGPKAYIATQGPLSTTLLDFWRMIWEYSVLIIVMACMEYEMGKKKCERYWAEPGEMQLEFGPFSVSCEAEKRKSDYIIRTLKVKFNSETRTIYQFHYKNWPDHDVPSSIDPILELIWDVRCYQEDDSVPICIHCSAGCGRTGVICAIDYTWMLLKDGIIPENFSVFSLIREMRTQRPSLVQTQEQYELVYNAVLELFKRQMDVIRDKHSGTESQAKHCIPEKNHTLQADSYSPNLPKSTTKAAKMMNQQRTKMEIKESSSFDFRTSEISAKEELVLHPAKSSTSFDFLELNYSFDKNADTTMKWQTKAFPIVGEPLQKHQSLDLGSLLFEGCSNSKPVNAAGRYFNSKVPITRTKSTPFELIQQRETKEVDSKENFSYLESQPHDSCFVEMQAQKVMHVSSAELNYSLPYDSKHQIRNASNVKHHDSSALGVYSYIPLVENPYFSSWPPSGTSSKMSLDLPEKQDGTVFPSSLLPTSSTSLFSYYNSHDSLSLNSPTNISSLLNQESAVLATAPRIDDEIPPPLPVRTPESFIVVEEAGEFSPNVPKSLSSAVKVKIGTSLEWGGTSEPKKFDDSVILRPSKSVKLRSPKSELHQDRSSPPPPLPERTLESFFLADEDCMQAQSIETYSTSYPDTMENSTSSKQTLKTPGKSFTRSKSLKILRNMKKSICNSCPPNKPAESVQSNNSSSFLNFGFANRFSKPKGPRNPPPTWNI

This experiment addresses Tyrosine-protein phosphatase non-receptor type 22 (Homo sapiens) (UniProt Q9Y2R2). In words: inhibitors of LYP phosphatase, biochemical, fluorescence intensity, uHTS (AID 1779).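 Further: plate controls were vehicle with enzyme for no effect and no enzyme for full effect.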 The settings on record: recombinant LYP phosphatase, at 11.5 µM, active compounds read high.
Turning to `CCOC(=O)C(NC(=O)CCl)(Nc1ccc(C(O)(C(=O)OCC)C(F)(F)F)cc1)C(F)(F)F` (stereo not given), the inhibition was 82.4% (active).

With `CCCc1nc2ccccc2c(=O)n1-c1ccc(OC)cc1`, the inhibition was 2.2% (inactive).

Consider `COc1ccc(-c2nn(CCC#N)cc2C(=O)Nc2ccccc2)cc1OC`, for which the inhibition is -8% (inactive).

Consider `CCn1nc(-c2cccs2)nc2c(=O)n(C)c(=O)nc1-2`, for which the inhibition was 52.8% (active).

`O=c1c2ccccc2nc(-c2cccs2)n1-c1ccccc1`: the inhibition was -10.4% (inactive).

As to `C=CCN1C(=O)NC(=O)C(Cc2ccc(OC)c(OC)c2)C1=O` (stereo not given), the inhibition is 3.4% (inactive).

`Cc1cccnc1-n1c(C)nc2ccccc2c1=O`: the inhibition is 90.2% (active).

Regarding `CCOC(=O)C(NC(=O)CC)(Nc1ccc(C(O)(C(=O)OCC)C(F)(F)F)cc1C)C(F)(F)F` (stereo not given), the inhibition was -6.6% (inactive).

Turning to `O=c1c2ccccc2nc(/C=C/c2ccccc2)n1-c1ccc(O)cc1`, the inhibition was 3.1% (inactive).

`COc1ccc(C(=O)N2CCC3(CC2)OCCO3)cc1`: the inhibition is -5% (inactive).

With `CC(=O)c1ccc2c(c1)C1C(Cl)C(Sc3ccccc3[N+](=O)[O-])CC1C(C(=O)O)N2` (stereo not given), the inhibition is 51.4% (active).

With `Cn1ncnc2c(=O)n(C)c(=O)nc1-2`, the inhibition is 71.9% (active).

Regarding `CC(=O)c1ccc2c(c1)C1C(Cl)C(Sc3ccccc3[N+](=O)[O-])CC1C(c1ccccc1)N2` (stereo not given), the inhibition was 6% (inactive).

For the compound `CCOP(=O)(/C=C(\Cl)c1ccccc1)C(O)c1ccc(F)cc1` (stereo not given), the inhibition is -5.3% (inactive).

With `COCc1cc(C2SCC(=O)Nc3c2c(=O)[nH]n3C(C)C)ccc1OC` (stereo not given), the inhibition was -11.3% (inactive).

As for `CCN(CC)C(=O)c1ccc2c(c1)C1C(Cl)C(Sc3ccccc3[N+](=O)[O-])CC1C(C(=O)O)N2` (stereo not given), the inhibition was 6.1% (inactive).

In the case of `Cc1cc(OC(=O)c2cccs2)c2c3c(c(=O)oc2c1)CCCC3`, the inhibition was 2.4% (inactive).

`CCn1nc(-c2ccccc2)nc2c(=O)n(C)c(=O)nc1-2`: the inhibition is 60.7% (active).

As to `CCOC(=O)C(O)(c1ccc(NC(=O)Oc2ccccc2)cc1)C(F)(F)F` (stereo not given), the inhibition was -3.1% (inactive).

Consider `CCOC(=O)c1c(C)n(CC(O)CN2CCOCC2)c2cc(Br)c(OC)cc12` (stereo not given), for which the inhibition is -6.1% (inactive).

Take `CCN1CCN(c2ccc([N+](=O)[O-])cc2C=C2C(=O)NC(=O)NC2=O)CC1`: the inhibition was -8.1% (inactive).

`CN1CC(C(=O)c2ccc(F)cc2)C(c2ccc(F)cc2)C1` (stereo not given): the inhibition was -5.4% (inactive).

Regarding `Cc1ccc(-c2nc3ccccc3c(=O)n2-c2ncccc2C)cc1`, the inhibition is -0.2% (inactive).

With `CC(=O)C1C(=O)NC23CCCCC2C1c1ccccc1O3` (stereo not given), the inhibition is 1.8% (inactive).

As to `CCCCNC(=O)Nc1ccc(C(O)(C(=O)OCC)C(F)(F)F)cc1` (stereo not given), the inhibition was -8.2% (inactive).

With `COc1ccc(-n2c(-c3ccccc3)nc3ccccc3c2=O)cc1`, the inhibition was -9.9% (inactive).

In the case of `CCn1nc(/C=C/c2ccccc2)nc2c(=O)n(C)c(=O)nc1-2`, the inhibition was 79.3% (active).

In the case of `c1ccc2c(CN3CCOCC3)c[nH]c2c1`, the inhibition is -8.9% (inactive).

Turning to `N=C1c2ccccc2CN1NC(=O)c1ccc(Br)cc1`, the inhibition is -5.9% (inactive).

Regarding `CCC(=O)N1CC(=O)Nc2ccc(F)cc2C1c1ccc(F)cc1` (stereo not given), the inhibition was 1% (inactive).

Regarding `COc1ccccc1N1CCN(CCc2ccccc2)CC1`, the inhibition is -7.3% (inactive).

As for `C=CCC1C(=O)NC(=S)NC1=O`, the inhibition was 4.3% (inactive).

For `O=P(Nc1ccccc1)(Nc1ccccc1)Oc1ccc(Cl)cc1`, the inhibition was -4% (inactive).

As for `c1nc2nc3c(c(N4CCNCC4)n2n1)CCCC3`, the inhibition was -3.9% (inactive).

`COc1ccc(-n2c(/C=C/c3ccc(O)cc3)nc3ccccc3c2=O)cc1`: the inhibition is -7.8% (inactive).

With `CCOc1ccc(-n2c(-c3cccs3)nc3ccccc3c2=O)cc1`, the inhibition was 8.8% (inactive).

In the case of `CN(C)CC1CSCCC1(O)c1ccc(C(F)(F)F)cc1` (stereo not given), the inhibition is -5.6% (inactive).

`Cc1nc2c(=O)n(C)c(=O)nc-2n(C)n1`: the inhibition was 87.9% (active).

On to `Cc1cccnc1-n1c(-c2ccccc2)nc2ccccc2c1=O`, for which the inhibition was -1.3% (inactive).

For the compound `S=P(Nn1cnnc1)(c1ccccc1)c1ccccc1`, the inhibition is 0.6% (inactive).

A word on the inhibition: it is the change of the read-out against control, counted positive when it falls.
